This passage reports outcome, Potency and activation results from PubChem BioAssay (Tox21).

Assay [1] in a line: qHTS assay to identify small molecule agonists of the vitamin D receptor (VDR) signaling pathway - cell viability counter screen (AID 743224). Note: % is set by controls: 0 for no effect and ±100 for the full control effect; nearly all actives have a fitted effect of over 50% in size. The procedure, abridged:
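Cells: VDR-bla, 2,000/well, settled 4 h. Treatment: compounds in DMSO, 16 h, 37C/5% CO2. Readout: CellTiter-Glo luminescence after 30 min RT.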
A general note: qHTS replaces the single test concentration by a dilution series.

Assay [2] can be described thus: qHTS assay to identify small molecule antagonists of the vitamin D receptor (VDR) signaling pathway - cell viability counter screen (AID 743225). Note: % is set by controls: 0 for no effect and ±100 for the full control effect; nearly all actives have a fitted effect of over 50% in size. The procedure, abridged: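 Cytotoxicity toward the VDR-bla HEK 293T line was scored by ATP-based CellTiter-Glo luminescence, read in the wells already used for the beta-lactamase readout after 16 h compound treatment under 3 nM 1-alpha,25-dihydroxyvitamin D3 stimulation.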

Assay [3] can be described thus: qHTS assay to identify small molecule agonists of the NFkB signaling pathway (AID 1159509; active = well fitted curve in the direction sought with a large enough effect in the signal ratio in the repeat runs, not every such curve was filed as active; the % refers to the signal ratio; note: % is set by controls: 0 for no effect and ±100 for the full control effect). The essentials: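 Readout: FRET fluorescence, 405 nm excitation, 460/530 nm emission; beta-lactamase expression disrupts FRET. Cells: ME-180 stably carrying NF-kB-driven bla reporter. Compound exposure 5 hr, 37 C, 5% CO2.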
A short description of assay [4]: qHTS assay to identify small molecule agonists of the NFkB signaling pathway - cell viability counter screen (AID 1159515; calls by dose curve; note: % is set by controls: 0 for no effect and ±100 for the full control effect; nearly all actives have a fitted effect of over 55% in size). The essentials:
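Cells are seeded (2,000 NFkB-bla ME-180 per well), rested overnight, and dosed with DMSO-dissolved compounds for 5 hr at 37 C. Viability is then read by CellTiter-Glo luminescence after 30 min at room temperature.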

Assay [5] can be described thus: qHTS assay to identify small molecule agonists of the endoplasmic reticulum stress response signaling pathway (AID 1159516; active = well fitted activation curve with a large enough effect in the signal ratio in the repeat runs, not every such curve was filed as active; the % refers to the signal ratio; note: % is set by controls: 0 for no effect and ±100 for the full control effect). The essentials:
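Cells are seeded at 1,500 per well and incubated overnight. Compounds in DMSO are added for 5 hr at 37 C, then beta-lactamase FRET substrate for 2 hr at room temperature, and fluorescence at 460 and 530 nm is measured.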

The nature of assay [6]: qHTS assay to identify small molecule agonists of the endoplasmic reticulum stress response signaling pathway - cell viability counter screen (AID 1159517; calls by dose curve;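 note: HeLa cells carrying an ER stress response element beta-lactamase reporter; % is set by controls: 0 for no effect and ±100 for the full control effect; nearly all actives have a fitted effect of over 50% in size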). The procedure, abridged: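 Cytotoxicity of test compounds toward ESRE-bla HeLa cells was assessed after 5 hr exposure. The luminescent CellTiter-Glo signal was measured 30 min after reagent addition.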
Assay [7] in a line: qHTS assay to identify small molecule antagonists of the retinoid-related orphan receptor gamma (ROR-gamma) signaling pathway - cell viability counter screen (AID 1159520). Note: % is set by controls: 0 for no effect and ±100 for the full control effect; nearly all actives have a fitted effect of over 50% in size. The essentials:
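Tet-on ROR gamma CHO cells (1,000/well) were plated 4 hr, given compounds in DMSO for 2 hr at 37 C, then induced with 1 uM final doxycycline for 16 hr. Viability was read as ATP by CellTiter-Glo luminescence after 30 min.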

Assay [8] deals with Nuclear receptor ROR-gamma (Homo sapiens) (UniProt P51449). Kind of assay: qHTS assay to identify small molecule antagonists of the retinoid-related orphan receptor gamma (ROR-gamma) signaling pathway (AID 1159521). The procedure, abridged: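 Readout: ONE-Glo luciferase luminescence, 30 min at room temperature. System: Tet-on RORγ CHO, RORE-LUC. Sequence: compound 2 h, doxycycline 1 uM final, 16 h at 37 C.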

Assay [9] in a line: qHTS assay to identify small molecule agonists of the AP-1 signaling pathway - cell viability counter screen (AID 1159525; calls by dose curve; note: nearly all actives have a fitted effect of over 55% in size). The essentials: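 Each titration point was normalised to DMSO and tetra n-octyl ammonium bromide controls. The read was Cell Titer Glo luminescence after 30 min at RT, following 5 h compound exposure of ME-180 AP-1-bla cells at 37 °C.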
A short description of assay [10]: qHTS assay to identify small molecule agonists of the AP-1 signaling pathway (AID 1159526; calls by dose curve; note: % is set by controls: 0 for no effect and ±100 for the full control effect).
In assay [11] the target is Retinoic acid receptor RXR-alpha (Homo sapiens) (UniProt P19793). Kind of assay: qHTS assay to identify small molecule agonists of the RXR signaling pathway (AID 1159527; calls by dose curve; note: nearly all actives have a fitted effect of over 35% in size; note: potency is the fitted concentration of half-maximal effect). The procedure, abridged: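 Reporter activation is measured as beta-lactamase activity via FRET substrate cleavage (emission 460/530 nm) in HEK 293T cells expressing an RXR-alpha-driven bla construct, following 16 hr compound exposure at 37 C.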
Chain of Retinoic acid receptor RXR-alpha (Homo sapiens) (P19793 whole entry, looked up): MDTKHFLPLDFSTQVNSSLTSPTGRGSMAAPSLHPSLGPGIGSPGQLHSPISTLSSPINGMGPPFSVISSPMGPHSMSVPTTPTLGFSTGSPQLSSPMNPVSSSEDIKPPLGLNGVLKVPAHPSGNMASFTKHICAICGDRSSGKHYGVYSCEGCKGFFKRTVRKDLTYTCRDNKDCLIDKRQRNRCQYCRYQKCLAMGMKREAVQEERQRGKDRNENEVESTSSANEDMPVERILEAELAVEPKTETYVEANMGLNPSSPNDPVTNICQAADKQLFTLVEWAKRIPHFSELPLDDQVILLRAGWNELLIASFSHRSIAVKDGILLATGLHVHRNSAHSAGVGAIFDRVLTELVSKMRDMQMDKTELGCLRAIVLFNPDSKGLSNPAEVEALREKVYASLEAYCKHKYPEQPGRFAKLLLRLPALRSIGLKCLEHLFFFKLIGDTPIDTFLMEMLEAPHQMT

The nature of assay [12]: qHTS assay to identify small molecule agonists of the RXR signaling pathway - cell viability counter screen (AID 1159529). The procedure, abridged: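 Tox21 10K compounds were tested for cytotoxicity against GeneBLAzer RXR-alpha HEK 293T cells grown in 2% charcoal-stripped FBS. Exposure lasted 16 hr at 37 C, 5% CO2; viability read by CellTiter-Glo luminescence.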
The nature of assay [13]: qHTS assay to identify small molecule antagonists of the retinoid acid receptor (RAR) signaling pathway - cell viability counter screen (AID 1159551). Note: % is set by controls: 0 for no effect and ±100 for the full control effect; nearly all actives have a fitted effect of over 35% in size. The procedure, abridged: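 Cells (C3RL4) are plated, incubated overnight, dosed with compound in DMSO, then given retinol at 1 uM final. After 6 h at 37 C, CellTiter-Glo is added and luminescence read following 30 min at room temperature.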

A short description of assay [14]: qHTS assay to identify small molecule antagonists of the retinoic acid receptor (RAR) signaling pathway (AID 1159552). The procedure, abridged:
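Overnight-plated C3RL4 reporter cells get compound, then retinol to 1 uM final; plates sit 6 hr at 37 C, 5% CO2. A luciferase reagent is added and light output recorded after 30 min at room temperature.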

A short description of assay [15]: qHTS assay to identify small molecule agonists of the retinoic acid receptor (RAR) signaling pathway (AID 1159553). Note: % is set by controls: 0 for no effect and ±100 for the full control effect. The note with it: C3RL4 RARE luciferase reporter, agonist, 6 h; activation: at 73.3 µM (top of the series). The essentials: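 Seed C3RL4 reporter cells at 1,000 per well and incubate overnight at 37 C. Add compounds in DMSO, incubate 6 hr. Add luciferase reagent, wait 30 min at room temperature, read luminescence.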

A short description of assay [16]: qHTS assay to identify small molecule antagonists of the estrogen related receptor (ERR) signaling pathway from Tox21 library - cell viability counter screen (AID 1224834). Note: % is set by controls: 0 for no effect and ±100 for the full control effect; nearly all actives have a fitted effect of over 30% in size. The essentials:
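ERR cells, 2,000/well; 6 h settle at 37 C/5% CO2; pin-tool compound transfer in DMSO; 17.5 h at 37 C; CellTiter-Fluor, 30 min; fluorescence intensity.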

The target of assay [17] is Luciferin 4-monooxygenase (Photinus pyralis) (UniProt P08659). Kind of assay: qHTS assay to identify small molecule inhibitors of firefly luciferase (AID 1224835). Note: % is set by controls: 0 for no effect and ±100 for the full control effect; nearly all actives have a fitted effect of over 25% in size. The procedure, abridged:
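Quantitative HTS format; KM concentrations of both substrates. Purified P. pyralis FLuc activity quantified from luminescence images.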

Assay [18] in a line: qHTS assay to identify small molecule agonists of the constitutive androstane receptor (CAR) signaling pathway - cell viability counter screen (AID 1224836). Note: % is set by controls: 0 for no effect and ±100 for the full control effect; nearly all actives have a fitted effect of over 45% in size. The procedure, abridged: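 Fluorescence from CellTiter-Fluor indicates live cells after 23 h exposure. The human hepatoma line expresses hCAR and a CYP2B6-2.2kb reporter. Incubation medium contains 0.75 uM PK11195 (final).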

The nature of assay [19]: qHTS assay to identify small molecule antagonists of the constitutive androstane receptor (CAR) signaling pathway - cell viability counter screen (AID 1224837). Note: % is set by controls: 0 for no effect and ±100 for the full control effect; nearly all actives have a fitted effect of over 45% in size. The procedure, abridged:
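Viability was measured with CellTiter-Fluor in a HepG2 line carrying stably transfected hCAR and a CYP2B6-2.2kb construct. Cells were exposed for 23 hr at 37 C to 15 compound concentrations with 50 nM CITCO as agonist.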

Assay [20] deals with Nuclear receptor subfamily 1 group I member 3 (Homo sapiens) (UniProt Q14994). Kind of assay: qHTS assay to identify small molecule antagonists of the constitutive androstane receptor (CAR) signaling pathway (AID 1224838).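 Note: HepG2 cells stably expressing hCAR with CYP2B6 luciferase reporter stimulated by CITCO; % is set by controls: 0 for no effect and ±100 for the full control effect; nearly all actives have a fitted effect of over 40% in size.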 The procedure, abridged:
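Antagonist mode used CITCO at a final 50 nM to activate CAR in human hepatoma HepG2 cells carrying stable hCAR and a 2.2 kb CYP2B6 promoter-luciferase construct. Compounds were tested at 15 concentrations over 24 h, with luminescence as the end point.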

Inconclusive results are not listed. A number with no mark means an inactive call. The source made the active and inactive calls. Unless noted, calls come from the whole dose curve; as a rule, active = well fitted curve in the direction sought with a large enough effect in the repeat runs; inconclusive = weak or mixed curves; inactive = no such curve, though single readings can be large; an effect the other way counts as inactive or inconclusive.

Chain of Nuclear receptor subfamily 1 group I member 3 (Homo sapiens) (Q14994 whole entry, looked up): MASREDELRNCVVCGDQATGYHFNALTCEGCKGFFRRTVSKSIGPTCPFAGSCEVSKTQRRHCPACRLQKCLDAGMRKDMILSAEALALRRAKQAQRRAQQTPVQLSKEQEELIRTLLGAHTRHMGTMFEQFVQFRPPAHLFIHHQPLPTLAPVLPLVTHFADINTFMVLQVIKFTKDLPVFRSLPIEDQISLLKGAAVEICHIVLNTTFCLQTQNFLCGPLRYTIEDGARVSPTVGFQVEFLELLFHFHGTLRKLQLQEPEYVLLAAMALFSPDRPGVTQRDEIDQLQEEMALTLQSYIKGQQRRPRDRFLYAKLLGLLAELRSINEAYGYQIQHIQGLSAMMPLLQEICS
Chain of Luciferin 4-monooxygenase (Photinus pyralis) (P08659 whole entry, looked up): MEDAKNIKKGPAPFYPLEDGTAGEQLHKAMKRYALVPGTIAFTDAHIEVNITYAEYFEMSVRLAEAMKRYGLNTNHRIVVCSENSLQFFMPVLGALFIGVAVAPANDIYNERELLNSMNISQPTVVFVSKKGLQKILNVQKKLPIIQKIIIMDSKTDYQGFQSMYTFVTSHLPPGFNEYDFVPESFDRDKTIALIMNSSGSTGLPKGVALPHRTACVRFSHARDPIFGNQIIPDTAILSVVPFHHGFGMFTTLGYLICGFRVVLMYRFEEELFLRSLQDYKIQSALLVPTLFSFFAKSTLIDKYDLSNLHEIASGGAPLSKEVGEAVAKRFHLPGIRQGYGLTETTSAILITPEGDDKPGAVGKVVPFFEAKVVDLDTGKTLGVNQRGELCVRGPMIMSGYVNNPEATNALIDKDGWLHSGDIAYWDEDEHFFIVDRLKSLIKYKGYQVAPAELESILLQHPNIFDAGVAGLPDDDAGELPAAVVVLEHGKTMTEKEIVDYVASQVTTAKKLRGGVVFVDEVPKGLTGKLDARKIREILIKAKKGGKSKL

For `CC(C)c1ccccc1O`, the result in assay [1], in assay [2], in [3], in assay [4], in [5] and in [6] was inactive. Moreover, the outcome in assay [7], in assay [8], in assay [9], in [10], in assay [12] and in assay [13] was inactive. Moreover, in assay [18], the compound was classed as inactive. In addition, the Potency result in [11], in assay [14], in assay [15], in assay [16], in assay [17] and in [19] was “inactive” in each case.

As for `CC(C)(c1ccc(Oc2ccc3c(c2)C(=O)OC3=O)cc1)c1ccc(Oc2ccc3c(c2)C(=O)OC3=O)cc1`, the compound was called inactive in [1], in assay [2], in assay [3], in [4], in assay [5] and in assay [6]. For the same compound, the compound was called inactive in assay [7], in assay [8], in assay [9], in [10], in [12] and in assay [13]. Moreover, the call in assay [18] was inactive. The Potency in [11] is 13.7 µM (active). For the same compound, the Potency result in assay [14], in [15], in assay [16], in assay [19] and in [20] was “inactive” each time.

As for `Cc1nc2ccccc2c(=O)o1`, the compound was called inactive in assay [1], in assay [2], in assay [3], in assay [4], in [5] and in assay [6]. The outcome in assay [7], in assay [8], in [9], in assay [10], in [12] and in assay [13] was inactive. Also, the result in assay [18] was inactive. The Potency entry in assay [11], in assay [14], in assay [15], in assay [16], in [17] and in assay [19] was “inactive” throughout. In addition, in [20], the Potency result was “inactive”.

As to `CCCCCC1Nc2cc(C(F)(F)F)c(S(N)(=O)=O)cc2S(=O)(=O)N1` (stereo not given), the compound was classed as inactive in [1], in [2], in [3], in [4], in [5] and in assay [6]. The outcome in assay [7], in assay [8], in [9], in assay [10], in assay [12] and in assay [13] was inactive. For the same compound, the call in assay [18] was inactive. Moreover, the Potency result in assay [11], in assay [14], in assay [15], in assay [16], in assay [17] and in [19] was “inactive” in each case.

As for `FC(F)(F)c1ccc(Cl)cc1Cl`, the result in [1], in assay [2], in assay [3], in assay [4], in assay [5] and in [6] was inactive. For the same compound, the compound was called inactive in assay [7], in assay [8], in [9], in [10], in assay [12] and in [13]. The result in assay [18] was inactive. Moreover, the Potency entry in assay [11], in [14], in [16], in [17] and in assay [19] was “inactive” throughout. In addition, in [15], the activation was 0.481% (active).

As to `FC(F)(F)/C(=N\OCC1OCCO1)c1ccc(Cl)cc1`, the compound was classed as inactive in assay [1], in assay [2], in assay [3], in [4], in assay [5] and in assay [6]. The call in assay [7], in [8], in assay [9], in assay [10], in [12] and in assay [13] was inactive. Further, the result in [18] was inactive. The Potency entry in [11], in [14], in [15], in assay [16], in assay [17] and in [19] was “inactive” in each case. In [20], the Potency entry was “inactive”.

Turning to `COCCOCCOCCOC`, the result in [1], in assay [2], in assay [3], in assay [4], in assay [5] and in assay [6] was inactive. Moreover, the outcome in assay [7], in assay [8], in assay [9], in assay [10], in [12] and in assay [13] was inactive. In addition, the outcome in assay [18] was inactive. The Potency entry in assay [11], in [14], in assay [15], in assay [16], in [17] and in [19] was “inactive” in each case.
